The list is not random: actives were taken first. Their share in the collection is about 9%.
PLK1 PBD block: qHTS for Inhibitors of PLK1-PDB (polo-like kinase 1 - polo-box domain): Primary Screen; Serine/threonine-protein kinase PLK1 (Homo sapiens), P53350; Plk1 PBD binding of FITC phosphopeptide, fluorescence polarization; actives 2.8% (n = 360,000); Potency, µM, without a hit: max response, negative = inhibition, actives largely listed as inhibitors; AID 720504, 2013; also: series mostly up to about 57 µM; % is scaled to controls: 0 for no effect and ±100 for the full control effect; nearly all actives have a fitted effect of over 65% in size
12-LOX inh: Primary qHTS assay for inhibitors of human arachidonate 12S-lipoxygenase (ALOX12): Round 2; actives 1.1% (n = 580,000); AID 1671190, 2021; Potency, µM (series often up to 108 µM), inactives show at the top dose activity change, negative = inhibition, actives largely listed as inhibitors; purified 12hLO, xylenol orange hydroperoxide absorbance; Polyunsaturated fatty acid lipoxygenase ALOX12 (Homo sapiens), P18054; also: % is scaled to controls: 0 for no effect and ±100 for the full control effect
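Hydroperoxide product was detected by ferrous iron/xylenol orange as the 573 to 405 nm absorbance ratio. Arachidonic acid at 40 uM (final) was turned over for 30 min at room temperature by 150 nM human 12hLO, pH 7.0 Hepes buffer, after 15 min compound preincubation.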
BAZ2B block: qHTS Assay for Inhibitors of BAZ2B; AID 504333, 2011; Potency, µM (top dose mostly 114 µM), for the others: at the highest dose activity change, negative = inhibition, usual class: inhibitors; actives 4.4% (n = 360,000); Bromodomain adjacent to zinc finger domain protein 2B (Homo sapiens), Q9UIF8; AlphaScreen BAZ2B-H3K14Ac peptide displacement; also: % is scaled to controls: 0 for no effect and ±100 for the full control effect; nearly all actives have a fitted effect of over 60% in size
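Inhibition is scored as reduced AlphaScreen emission. The BAZ2B/b-H3(5-23)K14Ac complex (50 nM each) in PBS pH 7.4, 0.01% Tween-20 meets compound (up to 110 uM) for 30 min at RT before bead addition.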
HP1b chromo inh: HTS for Inhibitors of HP1-beta Chromodomain Interactions with Methylated Histone Tails. Chromobox protein homolog 1 (Homo sapiens), P83916. AlphaScreen HP1-beta / biotin-H3K9me3 peptide binding. Potency, µM (highest dose often 114 µM), without a hit: at the top dose activity change, negative = inhibition, hits mostly inhibitors. actives 0.56% (n = 390,000); also: nearly all actives have a fitted effect of over 70% in size
Target sequence (P83916 whole entry, looked up): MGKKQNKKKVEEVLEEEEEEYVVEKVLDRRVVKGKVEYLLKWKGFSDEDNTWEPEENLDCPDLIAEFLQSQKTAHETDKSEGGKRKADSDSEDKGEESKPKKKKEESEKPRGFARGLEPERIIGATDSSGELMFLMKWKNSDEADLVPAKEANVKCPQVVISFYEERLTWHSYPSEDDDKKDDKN
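AlphaScreen: HP1-beta (50 nM) preformed 30 min with biotin-H3(1-18)K9me3 peptide (50 nM) in PBS pH 7.4, 0.01% Tween-20. Compound added for 30 min at RT, then streptavidin donor/nickel chelate acceptor beads (10 ug/mL) for 30 min.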
JMJD2A Tudor: qHTS Assay for Inhibitors of JMJD2A-Tudor Domain; AlphaScreen JMJD2A-Tudor / H3K4me3 peptide binding; Potency, µM (top dose mostly 114 µM), for inactives: at the highest dose activity change, negative = inhibition, usual class: inhibitors; AID 504339, 2011; actives 4.4% (n = 390,000); Lysine-specific demethylase 4A (Homo sapiens), O75164; also: % is scaled to controls: 0 for no effect and ±100 for the full control effect; nearly all actives have a fitted effect of over 50% in size
G9a inh: qHTS Assay for Inhibitors of Histone Lysine Methyltransferase G9a; Potency, µM (doses to about 102 µM), for inactives: top-dose activity, negative = inhibition, most hits filed as inhibitors; Histone-lysine N-methyltransferase EHMT2 (Homo sapiens), Q96KQ7; actives 8.8% (n = 350,000); G9a H3K9 monomethylation, AlphaScreen, 2 h; also: % is scaled to controls: 0 for no effect and ±100 for the full control effect; nearly all actives have a fitted effect of over 75% in size
Target sequence (Q96KQ7 913-1193 limits assumed): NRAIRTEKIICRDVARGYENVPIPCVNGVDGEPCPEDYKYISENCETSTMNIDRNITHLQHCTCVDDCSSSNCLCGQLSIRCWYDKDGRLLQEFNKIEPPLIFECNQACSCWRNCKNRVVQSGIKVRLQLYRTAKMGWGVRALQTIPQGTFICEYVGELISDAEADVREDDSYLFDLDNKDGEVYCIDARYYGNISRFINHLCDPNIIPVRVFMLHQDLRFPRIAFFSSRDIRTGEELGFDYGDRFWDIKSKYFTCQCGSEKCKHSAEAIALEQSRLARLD
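Enzyme 20 nM + cpd, 15 min RT; add b-H3K9 pep 500 nM / SAM 20 uM; 2 h RT; anti-H3K9me1 Ab 0.5 ug/mL + SA donor / anti-rabbit acceptor beads 20 ug/mL each, 10 min; AlphaScreen read.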
Starred values were filed as active, the others as inactive; ? = inconclusive; nt = no result given; ! = not active in a repeat; [ ] = remark or other dose. Calls follow the shape of the dose curve; as a rule, active = well fitted curve in the direction sought with a large enough effect; inconclusive = small, poorly fitted or top-dose-only effect, or another doubt; inactive = no such curve, though single readings can be large; an effect the other way counts as inactive or inconclusive. Potency is read from the fitted curve at half-maximal effect.

SMILES	PLK1 PBD block	12-LOX inh	BAZ2B block	HP1b chromo inh	JMJD2A Tudor	G9a inh
Cc1cccc(Oc2c(C(F)(F)F)oc3cc(OC(=O)c4cncc(Br)c4)ccc3c2=O)c1	nt	8.9µM*	nt	nt	nt	nt
C/C=C/COc1nc2c(c(=O)n(C)c(=O)n2C)n1C	3µM*	0%	2%	?	-27%[11.4 µM]	-3%[59 µM]
COc1ccc(C(=O)NCC(=O)N/N=C/C(C)=C/c2ccco2)cc1OC	-16%	3%	-31%	13%	-24%	8%[59 µM]
O=C(CCC1N=C2c3ccccc3N=C(SCc3ccc(F)cc3)N2C1=O)NCc1cccs1 (configuration not stated)	nt	?	-10%	90%	-23%	-1%[59 µM]
CN(C)CCn1c(=N)n(CC(O)c2ccc(Cl)c(Cl)c2)c2ccccc21 (configuration not stated)	-13%	0%	-8%	14%	-15%	45µM*
Cc1ccc(C(=O)/C=C/c2ccc(-c3cc(Cl)ccc3Cl)o2)cc1	nt	5µM*	nt	nt	nt	nt
O=C(CSc1nc(-c2ccc(F)cc2)nc2c1Cc1ccccc1O2)Nc1ccc(C(=O)O)cc1	15µM*	?	7.9µM*	?	10µM*	?
CNC(=O)c1ccsc1NC(=O)CCS(=O)(=O)c1ccc(C)cc1	-9%	1%	26%	6%	-9%	1%[0.501 µM]
O=C(CSc1nnnn1C1CCCC1)Nc1cccc(NC(=O)c2ccco2)c1	-4%	-23%	-7%	12%	-24%	7%[59 µM]
CSc1nc2ccc(Nc3nc(N4CCOCC4)nc(N4CCOCC4)n3)cc2s1	-16%	0%	1%	3%	-36%	16µM*
Cc1cc(C)c(OCCCCN(C)Cc2ccccc2)c(C)c1	-3%	?	?	?	7.1µM*	1.3µM*
O=C(c1ccccc1)N1N=C(c2ccc(F)cc2)CC1(O)C(F)(F)F (configuration not stated)	-23%	7%	2%	66%	9%	?
CCC(NC(C)C)C(O)c1ccc(O)c(O)c1 (configuration not stated)	-12%	10µM*!	?	7%	?	27µM*!
COc1ccc(-n2c(SCC(=O)NCCC(C)C)nc3ccsc3c2=O)cc1	-21%	0%	-6%	24%	-7%	25µM*
N#C/C(=C(/O)c1ccc(Br)s1)c1nc2ccccc2[nH]1	-3%	-5%[57.4 µM]	-30%	55%	-6%	-3%
C/C(=N\O)c1ccc2ccccc2c1	nt	0%	nt	nt	nt	nt
COc1ccc(/C=C/c2nc3ccccc3s2)cc1OC(F)F	nt	-6%	nt	nt	nt	nt
O=C(Nc1nc(-c2ccccn2)cs1)c1ccccc1-n1cnnn1	3.8µM*	?	22µM*	-15%	?	10µM*
COc1cccc(Cn2c(OCC3CCCO3)nc3c2c(=O)n(C)c(=O)n3C)c1 (configuration not stated)	1%	-4%	2%	29%	-13%	20%[59 µM]
COc1ccc(N(C(=O)Cn2nnc3ccccc32)C(C(=O)NCc2ccco2)c2ccc(C)o2)cc1 (configuration not stated)	-1%	31%	45µM*	-16%	-25%	50µM*
CC(C)C(NCc1c(Cl)cccc1Cl)C(=O)O (configuration not stated)	-3%	?	-1%	16%	-18%	79µM*
CC(=O)N1CCC(Nc2ccc(C)cc2)CC1	-13%	25%	3%	11%	-20%	?
CCC1(C(=O)OC)NC(c2ccco2)C2C(=O)N(c3ccc(F)cc3)C(=O)C21 (configuration not stated)	-2%	-1%	-22%	29%	-19%	45µM*
Cc1nnc(C)c2c(C)n(-c3cccc4cccnc34)c(C)c12	nt	nt	?	nt	nt	71µM*
CC[C@H](C)[C@H]1CNC(=O)C(=O)N1CC1CCN(CCCc2ccc(OC)c(OC)c2)CC1	-21%	1%	nt	-4%	79µM*	nt
SMILES	PLK1 PBD block	12-LOX inh	BAZ2B block	HP1b chromo inh	JMJD2A Tudor	G9a inh
O=S(=O)([O-])C/C(=C\c1ccc(Cl)cc1)c1cc[n+](CCO)cc1	-21%	1%	-3%	-15%	-14%	-3%
Cc1ccc(C)c(NC(=O)CSc2nnc(CCNC(=O)OC(C)(C)C)o2)c1	-6%	-19%	6%	28%	6%	-10%
COc1ccc(/C(C#N)=C\c2ccccc2F)cc1OC	nt	-16%	nt	nt	nt	nt
CNc1c(NC(=O)NCc2cccc(OC)c2)c(=O)oc2ccccc12	nt	-28%	nt	nt	nt	nt
C/C(O)=c1/ccc2cccc3nc(C)nc1c23	?	-10%	10%	58%	5%	nt
O=C1[C@@H]2C[C@@H](CN2C(=O)c2ccccc2)Oc2ccccc2N1Cc1ccccc1	nt	11%[176 µM]	nt	nt	nt	nt
Cc1ccccc1CSc1nnc(-c2ccco2)n1Cc1ccco1	-7%	?	50µM*	-9%	?	23%[0.501 µM]
OCCCNc1ncnc2c1ncn2[C@H]1CN(Cc2ccco2)C[C@@H](CO)O1	2%	-6%	nt	nt	nt	nt
CCOC(=O)C(=NC(C)C)NNc1cc(Cl)ccc1Cl	-6%	?	?	14%	?	8.9µM*
O=C(NCCC(=O)N(CCc1ccccc1)Cc1ccccc1)c1ccccc1Cl	-8%	-2%	12%	40%	-12%	-16%
COc1ccc(C(=O)N/C(=C/c2ccco2)C(=O)N2CCCCCC2)cc1	-15%	?	?	21%	-23%	35µM*
N#CCc1ccc(OCCCN2CCC(C(O)(c3ccccc3)c3ccccc3)CC2)cc1	-18%	?	nt	nt	nt	nt
NC(Cc1ccc(Cl)cc1)c1csc(NC(=O)NCC2CCCCC2)n1 (configuration not stated)	-2%	?	nt	nt	nt	nt
Cc1ccn(CCC(=O)NC2CCCc3c2cnn3-c2cccc(C)c2C)n1 (configuration not stated)	30µM*	-2%	-4%[57.1 µM]	8%	?	14%
COC(=O)C(C)(N)Cc1ccc(O)cc1 (configuration not stated)	-17%	-4%	10%	21%	-19%	25µM*!
CCN(CC)S(=O)(=O)c1cccc(C(=O)NCCCn2ccnc2)c1	-3%	-6%	-26%	33%	-4%	56µM*
COc1ccc(C2CC(=O)c3cnc(NC(=O)c4ccco4)nc3C2)cc1 (configuration not stated)	-7%	-3%	-28%	16%	-25%	21%
CCOC(=O)N1CCC2(CC1)OC(=O)C(C)=C2C(=O)NCc1ccccc1OC	nt	-19%	-1%	28%	10%	11%[59 µM]
Oc1ccccc1C=Nc1ccccc1-c1nc2ccccc2[nH]1	-12%	-7%	10%	24%	0%	56%[59 µM]
CCNC(=O)NC(=O)CN(C)Cc1ccco1	nt	2%	nt	nt	nt	nt
